Legend:
[1] = target: Sphingosine kinase 1 (Homo sapiens) (UniProt Q9NYA1); settings: at 1 µM;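 further: mean SPHK1 inhibition value reported from the GSK PKIS kinase panel screen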
[2] = target: T1, Sphingosine kinase 2 (Homo sapiens) (UniProt Q9NRA0); settings: at 0.1 µM
T1 sequence (whole entry): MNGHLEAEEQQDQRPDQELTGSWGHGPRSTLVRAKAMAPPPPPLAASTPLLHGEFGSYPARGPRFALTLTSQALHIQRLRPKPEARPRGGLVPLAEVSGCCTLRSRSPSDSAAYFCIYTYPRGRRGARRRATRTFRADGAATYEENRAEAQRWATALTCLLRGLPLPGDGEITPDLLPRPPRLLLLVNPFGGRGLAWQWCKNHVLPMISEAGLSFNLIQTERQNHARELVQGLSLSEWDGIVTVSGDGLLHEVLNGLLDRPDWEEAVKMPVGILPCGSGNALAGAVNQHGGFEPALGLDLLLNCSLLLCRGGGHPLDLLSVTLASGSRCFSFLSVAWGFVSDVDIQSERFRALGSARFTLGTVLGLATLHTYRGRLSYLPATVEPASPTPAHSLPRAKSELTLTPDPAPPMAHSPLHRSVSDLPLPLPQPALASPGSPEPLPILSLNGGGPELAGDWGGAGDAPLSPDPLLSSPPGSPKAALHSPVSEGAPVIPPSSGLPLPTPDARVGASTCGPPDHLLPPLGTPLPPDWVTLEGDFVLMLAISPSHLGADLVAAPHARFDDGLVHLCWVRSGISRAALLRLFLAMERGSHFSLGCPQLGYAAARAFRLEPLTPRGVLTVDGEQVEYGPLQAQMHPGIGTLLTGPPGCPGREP

[3] = target: T1, Sphingosine kinase 2 (Homo sapiens); settings: at 1 µM
[4] = target: Casein kinase II subunit alpha (Homo sapiens) (UniProt P68400); settings: at 0.1 µM
[5] = target: Casein kinase II subunit alpha (Homo sapiens) (UniProt P68400); settings: at 1 µM
[6] = target: T2, Inhibitor of nuclear factor kappa-B kinase subunit alpha (Homo sapiens) (UniProt O15111); settings: at 0.1 µM
T2 sequence (whole entry): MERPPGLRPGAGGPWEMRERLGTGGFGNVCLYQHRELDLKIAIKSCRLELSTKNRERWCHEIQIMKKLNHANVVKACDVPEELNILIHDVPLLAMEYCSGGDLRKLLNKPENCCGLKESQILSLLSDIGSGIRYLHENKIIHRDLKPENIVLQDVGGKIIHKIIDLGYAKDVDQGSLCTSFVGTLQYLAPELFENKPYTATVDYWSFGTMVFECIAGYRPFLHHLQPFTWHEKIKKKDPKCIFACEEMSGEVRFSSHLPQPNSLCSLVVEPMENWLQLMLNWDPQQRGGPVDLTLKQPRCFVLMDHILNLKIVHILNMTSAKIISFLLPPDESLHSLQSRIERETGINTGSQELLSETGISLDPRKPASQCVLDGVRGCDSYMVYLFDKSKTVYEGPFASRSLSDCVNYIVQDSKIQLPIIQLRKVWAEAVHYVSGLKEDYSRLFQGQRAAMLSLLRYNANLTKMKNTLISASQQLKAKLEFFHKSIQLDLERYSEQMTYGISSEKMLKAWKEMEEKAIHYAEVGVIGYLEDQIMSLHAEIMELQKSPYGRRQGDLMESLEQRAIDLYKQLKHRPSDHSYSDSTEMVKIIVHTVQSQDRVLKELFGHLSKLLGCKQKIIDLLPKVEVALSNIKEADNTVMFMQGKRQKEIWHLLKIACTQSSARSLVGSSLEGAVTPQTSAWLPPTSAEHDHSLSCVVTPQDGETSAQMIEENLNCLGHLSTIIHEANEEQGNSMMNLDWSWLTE

[7] = target: T2, Inhibitor of nuclear factor kappa-B kinase subunit alpha (Homo sapiens); settings: at 1 µM
[8] = target: T3, Inhibitor of nuclear factor kappa-B kinase subunit beta (Homo sapiens) (UniProt O14920); settings: at 0.1 µM
T3 sequence (whole entry): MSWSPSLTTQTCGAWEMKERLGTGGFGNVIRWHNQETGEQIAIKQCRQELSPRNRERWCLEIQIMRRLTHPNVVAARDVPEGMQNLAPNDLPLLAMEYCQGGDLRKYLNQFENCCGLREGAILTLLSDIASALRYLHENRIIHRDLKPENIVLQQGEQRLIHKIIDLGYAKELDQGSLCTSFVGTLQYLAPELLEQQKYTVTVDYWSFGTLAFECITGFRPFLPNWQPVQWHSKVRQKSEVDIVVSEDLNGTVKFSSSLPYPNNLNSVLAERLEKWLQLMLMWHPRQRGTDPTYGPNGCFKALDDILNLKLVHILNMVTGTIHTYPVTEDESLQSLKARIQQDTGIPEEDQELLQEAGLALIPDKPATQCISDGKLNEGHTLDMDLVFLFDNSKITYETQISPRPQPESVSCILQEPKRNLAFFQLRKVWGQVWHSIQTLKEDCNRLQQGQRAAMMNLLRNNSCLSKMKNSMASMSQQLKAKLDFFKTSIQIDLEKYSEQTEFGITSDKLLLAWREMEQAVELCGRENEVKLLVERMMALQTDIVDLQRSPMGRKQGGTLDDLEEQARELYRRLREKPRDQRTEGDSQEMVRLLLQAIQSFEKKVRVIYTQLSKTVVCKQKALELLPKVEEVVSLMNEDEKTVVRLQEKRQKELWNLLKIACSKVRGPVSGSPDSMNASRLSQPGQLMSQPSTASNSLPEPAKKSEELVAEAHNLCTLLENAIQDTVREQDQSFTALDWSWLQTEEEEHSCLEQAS

[9] = target: T3, Inhibitor of nuclear factor kappa-B kinase subunit beta (Homo sapiens); settings: at 1 µM
[10] = target: T4, Inhibitor of nuclear factor kappa-B kinase subunit epsilon (Homo sapiens) (UniProt Q14164); settings: at 0.1 µM
T4 sequence (whole entry): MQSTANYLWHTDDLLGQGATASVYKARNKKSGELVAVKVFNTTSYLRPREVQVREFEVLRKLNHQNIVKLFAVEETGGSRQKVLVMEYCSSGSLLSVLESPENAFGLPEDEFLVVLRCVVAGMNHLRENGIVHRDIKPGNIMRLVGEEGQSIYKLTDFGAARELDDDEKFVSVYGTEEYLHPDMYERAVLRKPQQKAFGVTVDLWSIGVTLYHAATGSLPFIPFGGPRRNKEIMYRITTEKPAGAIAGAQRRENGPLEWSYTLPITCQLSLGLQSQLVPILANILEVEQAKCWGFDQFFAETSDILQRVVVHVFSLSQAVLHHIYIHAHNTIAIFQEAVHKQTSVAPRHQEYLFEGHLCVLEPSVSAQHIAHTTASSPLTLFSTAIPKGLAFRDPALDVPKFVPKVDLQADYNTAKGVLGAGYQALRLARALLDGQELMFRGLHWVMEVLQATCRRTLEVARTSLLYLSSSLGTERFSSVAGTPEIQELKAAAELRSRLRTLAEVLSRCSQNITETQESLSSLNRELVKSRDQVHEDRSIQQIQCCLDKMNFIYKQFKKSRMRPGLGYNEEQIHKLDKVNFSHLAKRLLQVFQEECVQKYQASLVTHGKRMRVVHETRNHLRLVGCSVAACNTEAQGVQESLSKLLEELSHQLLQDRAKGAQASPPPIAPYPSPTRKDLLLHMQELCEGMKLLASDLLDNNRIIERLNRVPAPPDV

[11] = target: T4, Inhibitor of nuclear factor kappa-B kinase subunit epsilon (Homo sapiens); settings: at 1 µM
[12] = target: T5, Serine/threonine-protein kinase Nek1 (Homo sapiens) (UniProt Q96PY6); settings: at 0.1 µM
T5 sequence (whole entry): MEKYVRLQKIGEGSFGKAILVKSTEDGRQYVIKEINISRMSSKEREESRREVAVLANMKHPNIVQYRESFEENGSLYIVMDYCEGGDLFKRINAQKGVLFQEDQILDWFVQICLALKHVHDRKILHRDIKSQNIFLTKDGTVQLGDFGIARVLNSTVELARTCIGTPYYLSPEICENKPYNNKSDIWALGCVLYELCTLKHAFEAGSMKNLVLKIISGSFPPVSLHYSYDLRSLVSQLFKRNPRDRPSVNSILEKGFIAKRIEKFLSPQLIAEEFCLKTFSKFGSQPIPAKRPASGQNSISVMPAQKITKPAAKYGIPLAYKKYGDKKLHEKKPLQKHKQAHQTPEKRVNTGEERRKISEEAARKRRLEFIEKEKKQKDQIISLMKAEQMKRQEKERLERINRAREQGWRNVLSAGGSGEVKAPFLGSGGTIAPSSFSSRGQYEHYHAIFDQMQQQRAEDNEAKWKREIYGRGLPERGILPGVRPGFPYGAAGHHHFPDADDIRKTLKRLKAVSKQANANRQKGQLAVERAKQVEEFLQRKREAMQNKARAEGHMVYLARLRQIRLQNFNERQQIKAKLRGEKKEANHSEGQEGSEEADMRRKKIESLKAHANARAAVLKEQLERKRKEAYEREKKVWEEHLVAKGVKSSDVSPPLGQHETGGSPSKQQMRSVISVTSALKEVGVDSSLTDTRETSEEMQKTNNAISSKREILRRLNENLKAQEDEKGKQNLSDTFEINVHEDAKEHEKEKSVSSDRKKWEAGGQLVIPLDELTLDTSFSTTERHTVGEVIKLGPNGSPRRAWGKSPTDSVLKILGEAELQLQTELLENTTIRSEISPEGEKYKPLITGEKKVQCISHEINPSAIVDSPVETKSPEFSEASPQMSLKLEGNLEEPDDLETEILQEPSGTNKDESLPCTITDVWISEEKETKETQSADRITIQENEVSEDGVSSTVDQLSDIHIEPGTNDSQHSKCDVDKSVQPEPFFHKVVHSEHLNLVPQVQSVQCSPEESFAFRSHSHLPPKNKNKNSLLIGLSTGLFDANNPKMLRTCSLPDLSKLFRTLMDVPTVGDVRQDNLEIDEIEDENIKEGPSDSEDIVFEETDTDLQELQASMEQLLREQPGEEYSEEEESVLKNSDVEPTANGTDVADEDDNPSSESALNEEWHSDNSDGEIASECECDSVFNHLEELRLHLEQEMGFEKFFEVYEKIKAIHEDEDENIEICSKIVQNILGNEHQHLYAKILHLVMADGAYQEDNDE

[13] = target: T5, Serine/threonine-protein kinase Nek1 (Homo sapiens); settings: at 1 µM
[14] = target: T6, Serine/threonine-protein kinase Nek2 (Homo sapiens) (UniProt P51955); settings: at 0.1 µM
T6 sequence (whole entry): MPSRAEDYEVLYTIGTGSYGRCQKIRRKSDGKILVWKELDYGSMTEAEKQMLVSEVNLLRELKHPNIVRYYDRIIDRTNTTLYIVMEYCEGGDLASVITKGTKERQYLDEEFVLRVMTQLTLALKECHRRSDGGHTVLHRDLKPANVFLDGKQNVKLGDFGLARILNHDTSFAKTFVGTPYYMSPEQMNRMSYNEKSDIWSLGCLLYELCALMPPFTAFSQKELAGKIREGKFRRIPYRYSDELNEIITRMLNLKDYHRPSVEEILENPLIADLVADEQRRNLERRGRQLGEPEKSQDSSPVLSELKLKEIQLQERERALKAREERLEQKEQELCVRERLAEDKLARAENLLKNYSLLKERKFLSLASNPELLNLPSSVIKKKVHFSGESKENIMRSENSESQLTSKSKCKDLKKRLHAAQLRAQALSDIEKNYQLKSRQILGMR

[15] = target: T6, Serine/threonine-protein kinase Nek2 (Homo sapiens); settings: at 1 µM
[16] = target: Serine/threonine-protein kinase Nek6 (Homo sapiens) (UniProt Q9HC98); settings: at 0.1 µM
[17] = target: Serine/threonine-protein kinase Nek6 (Homo sapiens) (UniProt Q9HC98); settings: at 1 µM
[18] = target: Serine/threonine-protein kinase Nek7 (Homo sapiens) (UniProt Q8TDX7); settings: at 0.1 µM
[19] = target: Serine/threonine-protein kinase Nek7 (Homo sapiens) (UniProt Q8TDX7); settings: at 1 µM
[20] = target: T7, Serine/threonine-protein kinase Nek9 (Homo sapiens) (UniProt Q8TD19); settings: at 0.1 µM;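 further: reported value is the mean percent inhibition of NEK9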
T7 sequence (whole entry): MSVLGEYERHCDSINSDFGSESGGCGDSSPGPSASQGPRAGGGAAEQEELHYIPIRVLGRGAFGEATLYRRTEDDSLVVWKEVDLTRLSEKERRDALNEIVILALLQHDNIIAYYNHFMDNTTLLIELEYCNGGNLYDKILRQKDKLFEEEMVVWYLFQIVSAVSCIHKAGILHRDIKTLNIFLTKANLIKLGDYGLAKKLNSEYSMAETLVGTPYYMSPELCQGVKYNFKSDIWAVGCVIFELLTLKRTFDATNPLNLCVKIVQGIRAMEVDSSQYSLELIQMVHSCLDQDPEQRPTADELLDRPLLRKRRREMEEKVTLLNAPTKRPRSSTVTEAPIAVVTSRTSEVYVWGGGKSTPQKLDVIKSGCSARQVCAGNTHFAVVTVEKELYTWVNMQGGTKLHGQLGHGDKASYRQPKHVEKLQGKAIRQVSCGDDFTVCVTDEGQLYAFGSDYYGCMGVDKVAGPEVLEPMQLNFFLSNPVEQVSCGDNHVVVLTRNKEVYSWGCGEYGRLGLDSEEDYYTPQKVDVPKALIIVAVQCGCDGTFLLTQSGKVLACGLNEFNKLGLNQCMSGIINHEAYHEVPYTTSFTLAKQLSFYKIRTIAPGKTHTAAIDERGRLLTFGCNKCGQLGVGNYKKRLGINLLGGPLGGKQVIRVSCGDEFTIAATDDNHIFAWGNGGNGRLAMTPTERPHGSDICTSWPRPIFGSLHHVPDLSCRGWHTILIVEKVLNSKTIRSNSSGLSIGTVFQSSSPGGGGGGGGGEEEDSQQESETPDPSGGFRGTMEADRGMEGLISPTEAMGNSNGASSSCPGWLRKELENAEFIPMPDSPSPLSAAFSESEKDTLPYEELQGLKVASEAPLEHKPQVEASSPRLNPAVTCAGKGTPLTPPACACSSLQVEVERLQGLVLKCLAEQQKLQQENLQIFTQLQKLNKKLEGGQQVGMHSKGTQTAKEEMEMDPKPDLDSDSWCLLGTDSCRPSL

Serine/threonine-protein kinase Nek7 (Homo sapiens), sequence (Q8TDX7 whole entry, looked up): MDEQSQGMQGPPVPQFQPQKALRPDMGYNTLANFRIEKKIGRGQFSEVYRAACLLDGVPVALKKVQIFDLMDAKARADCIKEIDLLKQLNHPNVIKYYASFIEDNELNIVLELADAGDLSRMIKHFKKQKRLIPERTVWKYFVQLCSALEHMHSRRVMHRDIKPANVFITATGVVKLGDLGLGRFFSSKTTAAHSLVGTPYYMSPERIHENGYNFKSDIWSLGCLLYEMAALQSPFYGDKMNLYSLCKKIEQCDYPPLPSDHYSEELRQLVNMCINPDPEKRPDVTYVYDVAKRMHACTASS
Casein kinase II subunit alpha (Homo sapiens), sequence (P68400 whole entry, looked up): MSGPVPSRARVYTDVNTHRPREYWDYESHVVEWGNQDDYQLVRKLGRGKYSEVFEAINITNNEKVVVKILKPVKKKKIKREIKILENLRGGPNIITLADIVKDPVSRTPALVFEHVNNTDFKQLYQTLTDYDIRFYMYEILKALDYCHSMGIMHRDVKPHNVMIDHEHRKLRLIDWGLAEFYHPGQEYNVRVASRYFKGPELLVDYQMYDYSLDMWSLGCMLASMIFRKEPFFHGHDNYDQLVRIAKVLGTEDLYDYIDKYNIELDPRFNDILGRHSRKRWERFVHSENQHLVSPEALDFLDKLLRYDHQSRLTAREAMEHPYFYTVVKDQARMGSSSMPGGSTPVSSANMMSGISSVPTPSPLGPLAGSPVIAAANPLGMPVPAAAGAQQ
Serine/threonine-protein kinase Nek6 (Homo sapiens), sequence (Q9HC98 whole entry): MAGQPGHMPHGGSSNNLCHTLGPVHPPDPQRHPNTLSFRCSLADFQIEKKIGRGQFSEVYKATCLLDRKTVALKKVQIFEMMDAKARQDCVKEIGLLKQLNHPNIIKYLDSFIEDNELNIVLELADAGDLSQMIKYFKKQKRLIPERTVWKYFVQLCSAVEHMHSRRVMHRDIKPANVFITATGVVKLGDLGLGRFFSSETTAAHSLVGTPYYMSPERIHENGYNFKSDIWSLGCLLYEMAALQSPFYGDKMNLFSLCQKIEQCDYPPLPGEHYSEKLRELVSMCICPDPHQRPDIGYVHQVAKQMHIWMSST
Sphingosine kinase 1 (Homo sapiens), sequence (Q9NYA1 whole entry): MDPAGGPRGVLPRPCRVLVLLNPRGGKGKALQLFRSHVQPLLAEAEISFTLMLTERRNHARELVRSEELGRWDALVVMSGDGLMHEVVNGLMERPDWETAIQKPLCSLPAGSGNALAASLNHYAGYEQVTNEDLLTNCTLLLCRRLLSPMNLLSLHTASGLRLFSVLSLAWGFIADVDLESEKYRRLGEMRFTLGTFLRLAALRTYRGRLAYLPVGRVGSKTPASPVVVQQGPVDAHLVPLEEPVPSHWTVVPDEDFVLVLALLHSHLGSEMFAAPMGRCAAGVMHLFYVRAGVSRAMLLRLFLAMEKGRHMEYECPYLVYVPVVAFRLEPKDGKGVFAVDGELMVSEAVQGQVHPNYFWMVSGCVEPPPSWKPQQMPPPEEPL

CCn1c(-c2nonc2N)nc2cncc(C(=O)NCCNC)c21
inhibition [1]: -1.79%
inhibition [2]: -0.3%
inhibition [3]: 8.93%
inhibition [4]: 4.41%
inhibition [5]: 2.99%
inhibition [6]: 8.82%
inhibition [7]: 14.1%
inhibition [8]: 6.55%
inhibition [9]: 7.92%
inhibition [10]: 7.73%
inhibition [11]: 17.6%
inhibition [12]: 2.71%
inhibition [13]: 5.36%
inhibition [14]: 6.66%
inhibition [15]: 6.84%
inhibition [16]: -0.45%
inhibition [17]: 0.9%
inhibition [18]: 3.5%
inhibition [19]: 4.72%
inhibition [20]: 7.8%

O=C1Nc2ccccc2/C1=C1\CCc2cc(O)ccc21
inhibition [1]: -8.14%
inhibition [2]: -0.36%
inhibition [3]: -2.47%
inhibition [4]: 3.18%
inhibition [5]: 9.1%
inhibition [6]: 13%
inhibition [7]: 5.45%
inhibition [8]: 5.41%
inhibition [9]: 5.64%
inhibition [10]: 6.27%
inhibition [11]: 20.3%
inhibition [12]: 3.11%
inhibition [13]: 4.37%
inhibition [14]: 7.09%
inhibition [15]: 5.47%
inhibition [16]: 1.9%
inhibition [17]: 1.99%
inhibition [18]: 5.62%
inhibition [19]: 4.31%
inhibition [20]: 8.42%

Source: ChEMBL document CHEMBL1961873, “Compounds: GSK PKIS; Assays: Nanosyn kinase panel” (2012)
